# Hits are enriched below; roughly 11% of the tested compounds scored in any of these assays.
# AMA1 RON2 block – qHTS for Inhibitors of AMA1-RON; Towards Development of Antimalarial Drug Lead: Primary Screen; AlphaScreen AMA1-biotinylated RON2 peptide binding; Potency, µM (titrated, usually from 58.2 µM), for inactives: top-dose activity change, negative = inhibition, hits mostly inhibitors; actives 0.2% (n = 360,000);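 note: 0% = vehicle wells and -100% = peptide control; nearly all actives have a fitted effect of over 45% in size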
#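 AMA1 (3D7) with his tag at 25 nM final met compounds first, then biotinylated RON2 peptide at 25 nM; detection used donor plus acceptor beads, 10 µg/mL apiece, read by AlphaScreen after 30 min at room temperature.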
# Pf growth 96h – Primary qHTS for delayed death inhibitors of the malarial parasite plastid, 96 hour incubation. Potency, µM (doses to about 28.7 µM), without a hit: at the top dose activity change, negative = inhibition, hits mostly inhibitors. AID 504834, 2011. actives 6.9% (n = 320,000). P. falciparum luciferase reporter growth, 96 h
#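 Luminescence readout: decreased luciferase signal marks inhibited growth of reporter-expressing P. falciparum in infected red cells (2% hematocrit, 0.05% parasitemia final), exposed to compound two generations (96 h, 37 C, 5% CO2).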
# HCV inhibitor – qHTS Assay for Inhibitors of Hepatitis C Virus (HCV) | Huh7.5.1 HCVcc-Cre infection, luciferase reporter, 44 h | Potency, µM (doses to about 41.8 µM), for the others: at the highest dose activity change, negative = inhibition, usual class: inhibitors | actives 3.4% (n = 340,000) | AID 651820, 2012
#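 HCVcc-Cre virus at an moi near 0.5 was added right after compound to cells cultured 4 h from seeding (1,000 cells/well). Luciferase activity was determined 44 h later, 15 min after substrate addition at RT.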
# Pf growth 48h – Primary qHTS for delayed death inhibitors of the malarial parasite plastid, 48 hour incubation; Potency, µM (highest dose often 28.7 µM), for inactives: at the highest dose activity change, negative = inhibition, hits mostly inhibitors; P. falciparum luciferase growth in erythrocytes, 48 h; actives 5.9% (n = 310,000)
#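 Luciferase-expressing P. falciparum in infected erythrocytes (2% hematocrit, 0.1% parasitemia final) in RPMI 1640/0.5% Albumax were exposed to compound for 48 hours at 37 C, 5% CO2; growth read as luminescence.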
# An asterisk follows results filed as active; ? = inconclusive; . = no result shown; [ ] = another dose, or the depositor's remark. Calls come from the whole dose curve; as a rule, active = well fitted curve in the direction sought with a large enough effect; inconclusive = small, poorly fitted or top-dose-only effect, or another doubt; inactive = no such curve, though single readings can be large; an effect the other way counts as inactive or inconclusive. Unless noted, % is set by controls: 0 for no effect and ±100 for the full control effect; potency is the fitted concentration of half-maximal effect.
SMILES,AMA1 RON2 block,Pf growth 96h,HCV inhibitor,Pf growth 48h
CC(Sc1nnc(COc2ccc(Cl)cc2)n1Cc1ccco1)C(=O)N1CCNC1=O (centres undefined),-17.7%,8.28µM*,-0.7%,?
CCc1noc(C)c1C(=O)Nc1ccc(C)c(S(=O)(=O)N2CCCCCC2)c1,-1.1%,?,12.6µM*,10.4µM*
O=C(NC1CCCCC1)c1cc(N2C(=O)CCC2=O)ccc1Cl,5.6%,?,1.0%,27.1%
CCN(CC)S(=O)(=O)c1cccc(NC(=O)C2SC(=Nc3ccc(C)cc3C)C(C(=O)NCC3CCCO3)=C2N)c1 (centres undefined),35.9%,.,11.5%,9.28µM*
CCOC(=O)C1CCN(C(=O)c2ccc(S(=O)(=O)Nc3ccccc3OC)cc2)CC1,-7.2%,11.7µM*,?,?
Cc1ccc(C(=O)NCCNC(=O)c2ccco2)cn1,7.6%,-5.4%,12.4%,10.9%
COc1ccc(NC(=O)CSc2nnc(Cn3cnc([N+](=O)[O-])n3)n2C)cc1,-0.3%,15.6%,0.7%,10.7%
O=[N+]([O-])c1cccc(/C=N/N=C\c2ccccc2)c1,-6.3%,13.1µM*,1.3%,-10.1%
Cc1ccc(C2OCC(C)([N+](=O)[O-])CO2)cc1 (centres undefined),3.5%,.,10.5%,.
N/C(Cc1ccc(Cl)cc1)=N\OC(=O)c1cccc2ccccc12,11.7%,?,7.08µM*,?
OC[C@@H]1CN(Cc2ccc3c(c2)OCO3)C[C@H](n2cnc3c(NCc4ccncc4)ncnc32)O1,15.3%,.,.,.
Cc1ccc(S(=O)(=O)NC(=O)c2cc(C)n(-c3cc(S(=O)(=O)N4CCOCC4)ccc3N3CCCC3)c2C)cc1,-2.5%,4.65µM*,-9.4%,.
CCN1CCN(Cc2ccc(NC(=O)c3ccc(C)c(NC(=O)c4ccnnc4)c3)cc2C(F)(F)F)CC1,-8.8%,?,-17.2%,50.1%
CCOc1ccc(CN2CCN(Cc3cccc4nonc34)CC2CCO)cc1 (centres undefined),1.2%,14.7µM*,6.1%,17.5%
CCOc1ccc(Cc2noc3c2C(=O)CC(C)(C)C3)cc1OCC,-4.3%,26.1%,-1.1%,48.2%
O=S(=O)(c1ccc(Oc2ccccc2)cc1)N1CCOCC1,11.8%,.,?,0.6%
COCCCNCCCCOc1c(Cl)cc(C)cc1Br,-17.1%,10.1%,?,-18.6%
COc1ccc(C/C(N)=N/OC(=O)c2ccc(Cl)cc2)cc1,15.6%,-14.4%,-0.7%,?
CN(Cc1nc2c(s1)CCCC2)C(=O)CCc1nnc(-c2ccccc2)o1,1.6%,9.28µM*,16.1%,30.2%
CC1=NN(c2cccc(C(=O)O)c2)C(=O)/C1=C\C=C/c1ccccc1,10.7%,-10.8%,?,?
CN(C(=O)c1ccccc1C(=O)OCC(=O)c1ccc(Br)cc1)c1ccccc1,-21.1%,11.7µM*,-24.0%,?
COc1ccc(N2CCN(C(=O)c3ccc4c(=O)n(CCc5ccc(OC)c(OC)c5)c(=O)[nH]c4c3)CC2)cc1,10.5%,47.0%,11.2µM*,?
CN(c1ccccc1)S(=O)(=O)c1ccc(NC(=O)c2ccc(-c3ccccc3)cc2)cc1,8.2%,?,.,?
COc1ccc(CNC(=O)c2nccnc2CO)cc1,4.0%,8.28µM*,6.3%,19.1%
Clc1ccc(CN=C(Nc2ccccc2)NC2CCCCC2)cc1,-13.9%,9.28µM*,?,9.28µM*
SMILES,AMA1 RON2 block,Pf growth 96h,HCV inhibitor,Pf growth 48h
CC(c1ccccc1)N(CCC(c1ccccc1)C1CCOC(C)(C)C1)C(=O)c1ccco1 (centres undefined),-22.8%,-4.9%,3.8%,11.7µM*
C=C1[C@@H](C)C2[C@H](Cc3ccccc3)NC(=O)[C@]23OC(=O)CC[C@H](O)CCC[C@H](C)C/C=C/[C@H]3[C@@H]1O (some centres undefined),.,0.37µM*,.,0.928µM*
CN(CC(=O)Nc1ccccc1Cl)C(=O)COC(=O)c1cnccn1,12.0%,0.0%,8.4%,32.7%
O=c1sc2ccccc2c(N2CCOCC2)c1[N+](=O)[O-],5.7%,27.8%,4.6%,-12.8%
O=C(Nc1cc(S(=O)(=O)N2CCCCC2)ccc1N1CCOCC1)c1ccc(C(F)(F)F)cc1,10.3%,13.1µM*,-13.5%,9.28µM*
CCCCNC(=O)CCn1ccc2cc(S(=O)(=O)N3CCCC3)ccc21,-0.2%,-17.0%,-6.5%,-5.3%
CC(C(=O)N1CCCCC1)N1C(=O)c2ccccc2C1=O (centres undefined),-4.8%,.,11.6%,12.4%
Cc1cc(=O)oc2c(C(=O)/C=C/c3ccccc3)c(O)ccc12,1.6%,.,-8.0%,5.86µM*
CSc1nc2ccccc2c(=O)n1C1CCCCC1,9.0%,1.47µM*,-7.6%,7.6%
O=C(c1cc(-c2ccc(Cl)cc2)n[nH]1)N1CCN(C(=O)c2ccco2)CC1,-0.2%,?,-5.2%,13.1%
CCn1cc(C(=O)N2CCc3ccccc32)c(=O)c2cc(S(=O)(=O)N3CCCC3)ccc21,-15.4%,11.7µM*,3.9%,?
Cc1cc2nc(-c3ccc(F)cc3)c(Cc3cccc(Cl)c3)n2c(C)c1Br,0.0%,.,.,.
CC(=NNC(=S)Nc1cccc(C)c1)c1ccccn1,-14.1%,.,10µM*,.
Cc1ccc(C(=O)O)cc1NC(=O)Nc1cccc2ccccc12,-4.9%,2.62µM*,15.0%,33.2%
O=C1NC[C@@H](CCCCN2CCN(CCC3CCCCC3)C(=O)C2=O)N(CCC2CCCCC2)C1=O,4.9%,.,.,.
Cn1c(-c2ccc(Br)cc2)cnc1NCc1ccc(C#N)cc1,?,?,-13.1%,?
Cc1nn(C)c(C)c1CN(C)C(=O)c1nn2c(c1Br)NC(c1cccs1)CC2C(F)(F)F (centres undefined),8.9%,9.28µM*,-4.6%,?
Cc1nnc(SCc2nnc(-c3ccccc3Br)o2)n1-c1ccccc1,4.2%,?,15.4%,10.4µM*
COc1cc2c(cc1NC(=O)CN(C)Cc1nc3ccccc3c(=O)[nH]1)oc1ccccc12,19.2%,?,?,5.22µM*
CC(C)CN(Cc1cc(=O)oc2cc3c(cc12)CCCC3)CC(C)C,-1.8%,?,9.8%,1.31µM*
CCCCC(=O)NCCc1ccc(S(N)(=O)=O)cc1,-0.4%,-7.2%[5.75 µM],3.7%,0.8%

# Bioassay records (PubChem)
